Assay type in all cases: functional
Test [1] concerns the target Solute carrier family 2, facilitated glucose transporter member 1 (Homo sapiens) (UniProt P11166). The experiment in a line: ST_JUDE_LEISH: Cytotoxicity at 2uM final concentration against transgenic Leishmania Mexicana promastigotes LmGLUT1 that are glucose transport deficient and complemented with the human glucose transporter GLUT1. Activity is measured by DNA content using SYBR green in vitro.

Test [2] deals with Hexose transporter 1 (Plasmodium falciparum) (UniProt O97467). As to the kind of experiment: ST_JUDE_LEISH: Cytotoxicity at 2uM final concentration against transgenic Leishmania Mexicana promastigotes LmPfHT that are glucose transport deficient and complemented with the Plasmodium falciparum hexose transporter. Activity is measured by DNA content using SYBR green in vitro.
For test [3], the target named is Glucose transporter (Leishmania mexicana) (UniProt O61059). The experiment in a line: ST_JUDE_LEISH: Cytotoxicity at 2uM final concentration against transgenic Leishmania Mexicana promastigotes LmGT2 that are glucose transport deficient and complemented with the L. Mexicana glucose transporter 2. Activity is measured by DNA content using SYBR green in vitro.

Chain of Solute carrier family 2, facilitated glucose transporter member 1 (Homo sapiens) (P11166 whole entry): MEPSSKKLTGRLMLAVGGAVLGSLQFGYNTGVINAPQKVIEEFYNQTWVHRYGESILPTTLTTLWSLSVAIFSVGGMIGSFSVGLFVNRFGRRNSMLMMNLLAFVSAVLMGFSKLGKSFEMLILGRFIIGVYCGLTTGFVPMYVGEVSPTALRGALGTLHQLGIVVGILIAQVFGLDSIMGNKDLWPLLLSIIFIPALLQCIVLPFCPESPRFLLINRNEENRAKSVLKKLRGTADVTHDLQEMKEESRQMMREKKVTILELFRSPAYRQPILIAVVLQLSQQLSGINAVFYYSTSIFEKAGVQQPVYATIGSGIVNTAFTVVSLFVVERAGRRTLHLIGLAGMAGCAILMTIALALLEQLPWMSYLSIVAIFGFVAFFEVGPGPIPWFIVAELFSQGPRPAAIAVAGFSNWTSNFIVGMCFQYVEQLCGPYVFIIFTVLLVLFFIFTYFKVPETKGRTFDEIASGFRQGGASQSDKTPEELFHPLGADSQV

Usually inhibition stands for the change of the read-out against control, counted positive when it falls. Take `Nc1nnc(-c2ccc(Cl)c(Br)c2)c(N)n1`: the inhibition in test [1] was -0.74%; in test [2], 1.8%; in test [3], 4.94%.
For `FC(F)(F)c1ccc2[nH]c(-c3ccc(-c4cccc(CNCc5ccccc5)c4)s3)nc2c1`, the inhibition in test [1] was found to be 2.04%; in test [2] it was 0.97%; in test [3], 1.82%.
On to `CS(=O)(=O)c1ccc(CCNCc2ccc(-c3ccc(CN(C(=O)c4ccco4)C4CCN(Cc5ccccc5)CC4)cc3)nc2)cc1`, for which the inhibition in test [1] turned out to be 1.33%; in test [2], 0.67%; in test [3] it was 4.41%.
For `O=C(NCc1ccccc1)Nc1ccc(-c2cccc(-c3nc4cc(C(F)(F)F)ccc4[nH]3)c2)cc1`, in that order: -0.99%, -0.18% and -1.23%.
For `CCOc1ccc(OCC)c(N2CCN(CCCCNC(=O)c3ccc(NC(=O)c4ccc(Cl)cc4)cc3)CC2)c1`, in that order: 3.44%, 3.28% and 3.45%.
For the compound `Cc1ccc(Cl)cc1N1CCN(CCCNC(=O)C2CCN(c3nc4ccccc4[nH]3)CC2)CC1`, the inhibition in test [1] was 4.49%; in test [2] it was 5.2%; in test [3], 5.6%.
For `COc1ccc(CNC(=O)NC2CCN(c3ccnc(Nc4ccc(OC)cc4)n3)C2)cc1` (centres undefined), the figures for the inhibition in test [1], in test [2] and in test [3] were 1.61%, 1.7% and 1.82%, respectively.
On to `CCCCCCCC1CC(CC(=O)Nc2ccnc3ccc(OC)cc23)CN1C(=O)OC(C)(C)C` (centres undefined), for which the figures for the inhibition in test [1], in test [2] and in test [3] were 9.12%, 11.2% and 3.12%, respectively.
For the compound `CNC(=O)c1ccc(/C=C/C(=O)N2CCc3ccc(-c4ccccc4)cc3C2c2cccc(C(F)(F)F)c2)cc1` (centres undefined), the inhibition is 2.29% in test [1], -0.01% in test [2] and 0.99% in test [3].
Take `Cc1cccc2nc(-c3ccc(-c4ccc(CN5CCCC(O)C5)cc4)cc3)[nH]c12` (centres undefined): the values for the inhibition in test [1], in test [2] and in test [3] were 25.8%, 30.8% and 19.8%, respectively.
For `COc1ccc(CNC2CCN(c3ccc(NC(=O)c4cccc(Cl)c4)cc3)CC2)cc1OC`, the inhibition in test [1] came to 2.25%; in test [2], 1.47%; in test [3], 0.61%.
With `Cc1cc(NCCC(=O)Nc2ccccc2)nc(NCCc2ccccc2)n1`, the inhibition in test [1] amounted to 3.62%; in test [2], 1.77%; in test [3], 0.45%.
Take `Cc1cc(NC(=O)NCCN2CCC(NS(=O)(=O)c3ccc(Br)cc3)C2)c2ccccc2n1` (centres undefined): the inhibition came out at 4.43% in test [1], 3.86% in test [2] and 3.49% in test [3].
For `CCC(C)CN1CCCN(c2ccc(NC(=O)c3cccs3)cc2)CC1` (centres undefined), in that order: 1.62%, -0.95% and 5.89%.
Regarding `O=c1cc(NCCCNCc2cc3c(Cl)cccc3s2)[nH]c2ccccc12`, the inhibition in test [1] is -1.61%; in test [2], -0.8%; in test [3] it was -2.02%.
In the case of `CN(Cc1ccc(NC(=O)CCC2CCN(C(=O)/C=C/c3ccc(Cl)c(Cl)c3)CC2)cc1)C1CCOCC1`, the results for the inhibition in test [1], in test [2] and in test [3] were 4.84%, 5.1% and -1.91%, respectively.
Take `CN1CCC(C(=O)N(Cc2ccc(-c3ccc(CNCCc4ccc(S(C)(=O)=O)cc4)cn3)cc2)Cc2cccc(F)c2)CC1`: the inhibition amounted to 1.69% in test [1], 0.58% in test [2] and 0.97% in test [3].
For `CC1(C)CN(CCC2CCC(NC(=O)/C=C/c3ccccc3F)CC2)Cc2ccc(C#N)cc21` (centres undefined), in that order: 3.59%, 1% and 1.48%.
`CC1Cc2ccccc2N1CC(=O)Nc1cc(C(F)(F)F)ccc1-n1cncn1` (centres undefined): the inhibition in test [1] was 1.94%; in test [2] it was 2.01%; in test [3], -1.95%.
For `COc1ccc2nc3cc(Cl)ccc3c(NCCCCNc3c4ccc(Cl)cc4nc4ccc(OC)cc34)c2c1`, the inhibition in test [1] came to 11.8%; in test [2], 12.5%; in test [3], 9.15%.
With `O=C(Nc1cccc(-c2csc(NC(=O)c3ccc4ccccc4c3)n2)c1)c1ccc2ccccc2c1`, the inhibition in test [1] amounted to 1.53%; in test [2], 1.22%; in test [3], 0.66%.
As for `CN1CCC(NC(=O)c2cc(Oc3ccc4c(c3)CCN4C(=O)Nc3cccc(C(F)(F)F)c3)ccn2)CC1`, the inhibition in test [1] is 3.67%; in test [2], 6.55%; in test [3], 1.74%.
In the case of `CCCCN(CCCC)CCCN(CCCN(CCCC)CCCC)c1cc(C)nc(Nc2ccc3cc(Br)ccc3c2)n1`, the values for the inhibition in test [1], in test [2] and in test [3] were 12%, 10.1% and 6.68%, respectively.
As for `CC(=O)N[C@H](C(=O)Nc1cccc(-c2ccc(-c3nc4cccc(C)c4[nH]3)s2)c1)C(C)C`, the inhibition in test [1] stood at 3.65%; in test [2], 2.85%; in test [3] it was 2.08%.
In the case of `CCS[C@@H]1O[C@H](COC(=O)c2ccccc2)[C@H](OC(=O)c2ccccc2)[C@H](OC(=O)c2ccccc2)[C@H]1OC(=O)c1ccccc1`, the results for the inhibition in test [1], in test [2] and in test [3] were 1.02%, 4.06% and 2.02%, respectively.
As for `COc1ccc2c(c1)ncn2-c1cc(OCc2ccncc2Br)c(C(N)=O)s1`, the inhibition in test [1] was 1.09%; in test [2], 1.34%; in test [3] it was 2.35%.
On to `CN(C)CCNC(=O)[C@H](Cc1ccccc1)NC(=O)c1ccc(O)c(-c2ccc(Cl)c(Cl)c2)c1`, for which the values for the inhibition in test [1], in test [2] and in test [3] were -0.64%, 1.18% and -2.32%, respectively.
Turning to `C=CCn1c(Cc2ccccc2)nnc1Sc1ccc(C#N)c([N+](=O)[O-])c1`, the inhibition in test [1] was 3.36%; in test [2] it was 3.11%; in test [3], 2.02%.
In the case of `c1csc(-c2nc(N3CCCC3)ncc2-c2ccsc2)n1`, the inhibition in test [1] was 0.85%; in test [2] it was -0.18%; in test [3] it was 1.26%.
For `N=C(N)NCCCCN(Cc1ccccc1)c1ccccc1`, in that order: 3.52%, 3.53% and 3.86%.
In the case of `CCc1c(C)nc(-n2nc(C)cc2NC(=O)c2ccc(OC)cc2OC)[nH]c1=O`, the inhibition in test [1] was found to be 30.4%; in test [2], 31.7%; in test [3], 8.75%.
With `Cc1cccc(CNc2nc(C)cc(NCCC(=O)NCc3cccc(F)c3)n2)c1`, the inhibition in test [1] was found to be 7.68%; in test [2], 7.53%; in test [3] it was 4.51%.
For `CC1CCCCN1CCCNc1nc(NCc2ccccc2)c2ccccc2n1` (centres undefined), in that order: 23.1%, 31.8% and 10.2%.
For `CCOC(=O)C1=C(C)NC2=C(C(=O)CC(C)(C)C2)C1c1ccc(Br)cc1` (centres undefined), in that order: 1.77%, 0.63% and 0.59%.
`Cc1cccc2nc(-c3cccc(-c4ccc(NC(=O)Nc5ccsc5)cc4)c3)[nH]c12`: the inhibition stood at 5% in test [1], 4.66% in test [2] and 2.53% in test [3].
For `CC(C)C(=O)NC(NC(=S)Nc1ccc(Br)cc1)C(Cl)(Cl)Cl` (centres undefined), the values for the inhibition in test [1], in test [2] and in test [3] were -2.18%, 2.18% and -0.89%, respectively.
With `COc1ccc2nccc([C@@H](O)CN3CCC(NCc4cc5c(Cl)cc(Cl)cc5[nH]4)CC3)c2c1`, the inhibition in test [1] came out at 6.83%; in test [2], 5.77%; in test [3], 1.13%.
For `O=C(NCc1cccc(C(F)(F)F)c1)[C@@H]1CCCN1C(=O)c1ccc(O)c(-c2ccc(Cl)c(Cl)c2)c1`, the inhibition was -0.44% in test [1], -0.25% in test [2] and 0.24% in test [3].
For `CCOC(=O)c1cc(C(=O)NCCCCN2CCC(c3ccc(CC)cc3OCC)CC2)ccc1-c1ccc(C(F)(F)F)cc1`, in that order: 10.1%, 8.59% and 3.34%.
As to `COc1cccc(NC(=O)[C@H](C)n2c(=O)[nH]c3ccccc3c2=O)c1`, the inhibition in test [1] came to 10.9%; in test [2], 14.1%; in test [3] it was 7.45%.
Turning to `O=C(NC1CC1)c1ccc(Nc2nccc(-c3c(-c4cccc(NC(=O)c5c(F)cccc5F)c4)nn4ccccc34)n2)cc1`, the inhibition stood at 7.45% in test [1], 8.87% in test [2] and 3.41% in test [3].
With `CCOC(=O)c1c(CCc2ccc(C(F)(F)F)cc2)nc2c(c1-c1ccc(C(=O)N[C@@H](C)c3ccncc3)cc1)C(=O)N1CCC[C@@H]21`, the results for the inhibition in test [1], in test [2] and in test [3] were 2.81%, 1.31% and 0.48%, respectively.
For `O=C(CCc1c[nH]cn1)Nc1ccc(-c2ccc(-c3nc4cc(F)ccc4[nH]3)cc2)cc1`, in that order: 1.4%, 1.73% and 1.81%.
For the compound `COc1cccc(-c2ccc(C(=O)NC3CCN(Cc4ccc(C(C)(C)C)cc4)CC3)s2)c1`, the inhibition was 0.02% in test [1], 0.82% in test [2] and -1.18% in test [3].
`CNC(=O)c1ccccc1Nc1nc(Nc2ccc(N3CCN(C)CC3)nc2)ncc1C`: the values for the inhibition in test [1], in test [2] and in test [3] were 12%, 11.3% and 9.03%, respectively.
For the compound `CN1CCN(c2ccc(Nc3ccnc4ccc(-c5ccccc5)cc34)cc2)CC1`, the inhibition is 1.32% in test [1], 1.83% in test [2] and -1.67% in test [3].
Regarding `CC(=O)NCCNc1nccc(N2CCc3ncnc(Nc4ccc(OCc5cccc(F)c5)c(Cl)c4)c3C2)n1`, the inhibition in test [1] was 0.07%; in test [2], -2.13%; in test [3] it was -2.74%.
As for `Cc1ccc(Nc2nc(N/N=C/c3cccc([N+](=O)[O-])c3)nc(Nc3ccccc3)n2)c(C)c1`, the inhibition is 2.34% in test [1], 1.33% in test [2] and -0.87% in test [3].
